Assay outcomes (PubChem)
Hits are enriched below; roughly 3.5% of the tested compounds scored in any of these assays.
MITF inh = inhibitors of human MITF; O75030; AlphaScreen MITF homodimerization, bead proximity signal; inhibition, % at 2.6 µM; 650,000 compounds, 0.91% hits; AID 1259374; in the data active = inhibition above about 50%;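 note: 0% = vehicle wells with protein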
TEAD-YAP block = TEAD-YAP interaction inhibition | HEK-TIYL cells, TEAD-Gal4/YAP UAS-luciferase luminescence | inhibition, % at 9.12 µM | 640,000 compounds, 1.4% hits; in the data active = inhibition above about 32%;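 note: 0% = median of test compound wells and 100% = reference inhibitor wells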
GPR151 activ = human GPR151 activation; 650,000 compounds, 1% hits; activation, % at 11.2 µM; Q8TDV0; AID 1508602; PathHunter beta-arrestin GPR151 cells, luminescence; in the data active = activation above about 4.9%;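 note: 0% = median of compound wells and 100% = cells with positive control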
Target sequence (Q8TDV0 whole entry, looked up): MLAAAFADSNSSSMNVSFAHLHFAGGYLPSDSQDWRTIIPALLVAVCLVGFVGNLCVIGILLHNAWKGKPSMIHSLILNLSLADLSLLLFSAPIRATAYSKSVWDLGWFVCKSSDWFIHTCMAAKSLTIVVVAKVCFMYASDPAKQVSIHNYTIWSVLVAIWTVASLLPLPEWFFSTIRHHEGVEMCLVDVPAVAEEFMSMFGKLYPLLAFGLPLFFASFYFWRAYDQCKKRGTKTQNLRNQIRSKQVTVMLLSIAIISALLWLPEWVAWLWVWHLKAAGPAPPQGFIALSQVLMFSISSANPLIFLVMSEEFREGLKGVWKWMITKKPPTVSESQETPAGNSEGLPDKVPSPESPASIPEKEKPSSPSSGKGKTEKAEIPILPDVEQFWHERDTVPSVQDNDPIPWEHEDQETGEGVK
FBW7 act = human FBW7 E3 ligase activation, primary screen. 650,000 compounds, 0.13% hits. AlphaScreen FBW7–phospho-cyclin E peptide binding, activator screen. normalized activity (activation), % at 26.1 µM; in the data active = normalized activity above about 1.9%;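 note: purified mutant Fbw7 with reduced substrate affinity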
* = called active by the depositor; ! = a repeat was not active.

SMILES | MITF inh | TEAD-YAP block | GPR151 activ | FBW7 act
CCOC(=O)N1CCc2c(sc(NC(=O)c3ccccc3[N+](=O)[O-])c2C#N)C1 | -10.3 | 53.4* | 1.0 | -0.1
Cc1ccc(NC(=O)COc2ccc(Br)cc2CO)cc1F | 2.9 | -0.2 | -0.3 | 0.1
OCCC1CCCCN1c1ccnc2c(-c3ccccc3)cnn12 (configuration not stated) | 8.7 | 88.5* | 0.1 | -0.3
OCC1CCCCN1Cc1cc(Cl)c2cccnc2c1O (stereo not drawn) (tested in a mixture with another compound) | 65.8* | 76.2* | -0.3 | -0.3
COc1ccccc1NC(=S)NC(=O)c1ccccc1OC | 7.1 | 39.4* | -1.1 | 0.0
Nc1c(C(=O)c2ccc(F)cc2)sc2nc(-c3ccccc3)cc(-c3ccccc3)c12 | -4.3 | 2.8 | 1.0 | 0.1
NS(=O)(=O)c1cccc2c1c([N+](=O)[O-])cc1[nH]c(=O)c(=O)[nH]c12 | 69.1*! | -2.1 | -0.1 | 0.8
Cc1ccc(NC(=O)C(=O)NCC2CCCN2S(=O)(=O)c2ccc(C)cc2)cc1 (configuration not stated) | 8.1 | 4.4 | -0.6 | 1.0
Cc1ccc(CNC(=O)c2ccc(Cn3c(C)nc4ccccc43)o2)cc1 | -2.2 | -2.7 | 1.3 | 0.3
CCNC(=O)N1CCCC(c2nnc(-c3ccccc3F)s2)C1 (configuration not stated) | -5.4 | 38.2* | -4.6 | -0.2
c1ccc(CN2CCC(Nc3nc(N4CCOCC4)nc4c3ncn4-c3ccsc3)CC2)cc1 | 13.8 | 44.5* | 0.3 | -0.3
COc1cc(/C=C2\SC(N3CCCCC3)=NC2=O)ccc1O | 1.4 | 49.9* | 0.8 | -0.1
O=C(O)c1cccc(COc2ccccc2Br)c1 | -4.1 | 65.2* | -10.1 | 0.2
O=C(CSc1nnc(-c2ccccc2O)n1-c1ccccc1)Nc1nccs1 | 2.3 | 53.9* | -0.8 | -0.3
CN1CCN(Cc2cc(Cl)c3cccnc3c2O)CC1 | 78.7* | 53.6* | 0.2 | -1.2
CCCCC(=O)Nc1sc2c(c1C#N)CCN(C(C)=O)C2 | 6.8 | 42.6* | 0.4 | -0.1
O=C(N/N=C/c1cccc(O)c1O)c1ccc(O)cc1 | 56.6* | -8.6 | -0.6 | -1.1
O=C(Nc1ccc2oc(-c3ccccc3Cl)nc2c1)c1cc(Br)ccc1Cl | 7.4 | 10.1 | 1.1 | 0.0
CC(Oc1ccccc1F)C(=O)Nc1cccc(-c2ccc(N3CCOCC3)nn2)c1 (configuration not stated) | 15.9 | 41.6* | -1.5 | 0.1
CCN(CC)c1ccc(/C=N/NC(=O)c2nnn(-c3nonc3N)c2COC)c(O)c1 | -6.8 | 36.5* | 0.0 | -0.1
Cn1nc(-c2ccc(Cl)cc2)cc1NC(=O)CCl | -1.3 | 46.1* | -1.5 | -0.1
Cc1c(N(S(=O)(=O)c2ccc3ccccc3c2)S(=O)(=O)c2ccc3ccccc3c2)c(=O)n(-c2ccccc2)n1C | -1.6 | 6.8 | 0.6 | -0.1
CC1CN(c2c(Cl)cccc2NC(=O)c2ccc(Br)o2)CCN1C(=O)OC(C)(C)C (configuration not stated) | -6.3 | 2.9 | -0.3 | 0.5
COc1cc(CN2CCN(S(=O)(=O)c3ccc(F)cc3)CC2)cc(OC)c1O | 38.7 | 5.0 | 0.7 | -0.1
CCCn1cc(S(=O)(=O)c2ccc(F)cc2)c(=O)c2ccccc21 | 7.6 | -2.1 | -0.9 | 0.2
SMILES | MITF inh | TEAD-YAP block | GPR151 activ | FBW7 act
CC(C)(C)c1ccc(/C=C2\SC(N3CCOCC3)=NC2=O)cc1 | -3.8 | 0.0 | 0.3 | 0.3
S=C(Nc1ccc(Cl)c(Cl)c1)N1CCc2ccccc2C1 | 0.8 | 6.9 | -0.4 | 0.1
COc1cc2c(c(OC)c1OC)-c1c(cc3c(c1OC)OCO3)CC(C)C(C)C2 (configuration not stated) | -2.1 | -3.0 | -0.2 | -0.1
O=C(Nc1nnc(SCc2ccccc2)s1)c1cccs1 | 10.0 | -15.8 | 0.9 | 0.1
C=CCOc1ccccc1/C=N/n1nnnc1N | 7.8 | 18.9 | 2.6 | 0.9
Oc1ccc(C2=Nn3c(nnc3-c3ccc(Br)cc3)SC2)cc1O | -3.4 | 65.7* | 2.5 | -0.4
COc1ccc(CC(=O)Nc2cccc(-c3nc4ncccc4o3)c2)cc1OC | 1.4 | 70.7* | 1.0 | -0.1
O=C(O)c1cccc(COc2ccc3ccccc3c2)c1 | -25.7 | 85.6* | -12.9 | -0.1
O=C(Nc1ccc(Br)cn1)c1ccccc1[N+](=O)[O-] | 0.4 | 54.5* | 0.4 | -0.1
CCN(CC)C(=O)c1sc(=S)n(CCOc2ccccc2)c1C | -1.7 | -37.8 | -1.0 | -0.2
COc1ccc(Oc2ccc(N3C(=O)C4C5C=CC(C6CC56)C4C3=O)cc2)cc1 (configuration not stated) | 6.2 | 5.6 | 0.7 | -0.1
CC1Cc2ccccc2N1CC(=O)Nc1sc2c(c1C#N)CCC2 (configuration not stated) | -2.3 | 38.3* | 1.0 | -0.1
CCC(C)(C)C(=O)Nc1ccc([N+](=O)[O-])cc1C | 9.6 | 9.9 | -0.2 | 0.2
COc1ccc(CCNC(=O)c2cccc(Nc3ccc(N4CCOCC4)cc3)n2)cc1 | 15.7 | 59.4* | 4.1 | -0.1
